{"source": "PubChem BioAssay (NCI)", "note": "Compounds without any hit were thinned out: in the full panel of roughly 83,000, 20% have a hit.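 Testing used 96-well plates and a 48-hour single-concentration exposure. Example: -40 means 40% of the starting cells died.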 Values without a mark were called inactive. The source made the active and inactive calls. How the source made its calls: active means growth percent below 10; inactive means the rest.", "data": [{"tested_on": "HL-60(TB) leukemia", "test": "NCI-60 one-dose screen, 48 h (100 = growth as untreated, 0 = no growth, -100 = all killed)", "conditions": "10 µM unless noted", "values": [{"smiles": "Cc1ccc(NC(=O)Nc2cccnc2)cc1NC(=O)Nc1cccnc1", "growth": "71.1%"}, {"smiles": "CC(C)=C[C@@H]1c2c(c3ccccc3n(C)c2=O)O[C@H]2c3c(c4ccccc4n(C)c3=O)OC(C)(C)[C@@H]12", "growth": "20.4%"}, {"smiles": "CCOC(=O)C1(CC(C)C)CCOC1=O", "note": "(centres undefined)", "growth": "96.9%"}, {"smiles": "COc1ccccc1-n1c(-c2ccc(O)cc2C)cn2c3c(=O)[nH]c(=O)n(C)c3nc12", "growth": "79.9%"}, {"smiles": "COc1cc(/C=C/C(=O)c2c(C)n([O-])c3ccc(Cl)cc3[n+]2=O)cc(OC)c1OC", "growth": "12.7%"}, {"smiles": "O=C(/C=C/C12c3ccccc3C(c3ccccc31)C1C(=O)NC(=O)C12)c1cccs1", "note": "(centres undefined)", "growth": "6.95% (active)"}, {"smiles": "COc1ccc(/C=C(/c2ccccc2)[N+](=O)[O-])c(OC)c1", "growth": "0.521% (active)"}, {"smiles": "CC12CCCC(CC(=O)c3[nH]c4ccccc4c31)C2", "note": "(centres undefined)", "growth": "-0.598% (active)"}, {"smiles": "COc1cc2c(cc1OCCCCN1CCN(C(=S)SCCC(C#N)(c3ccccc3)c3ccccc3)CC1)N=C[C@@H]1CCCN1C2=O", "growth": "-40.8% (active)"}, {"smiles": "O=C(NCCNc1cc(-c2cn(-c3ccccc3)nc2-c2cccc(O)c2)ccn1)Nc1ccccc1", "growth": "29.9%"}, {"smiles": "N#Cc1c(N)n(CCNC(=O)c2ccccc2)c2nc3ccccc3nc12", "growth": "34.5%"}, {"smiles": "O=[N+]([O-])c1cccc(-c2nc3sccn3c2-c2ccnc(NCCCNS(=O)(=O)c3ccc(C(F)(F)F)cc3)n2)c1", "growth": "0.27% (active)"}, {"smiles": "COc1ccc(-c2cnoc2-c2ccc(OC)cc2O)cc1", "growth": "26.4%"}, {"smiles": "COc1cc(NCC(=O)Nc2cc(Nc3cccc(C(F)(F)F)c3)ncn2)c(Cl)c(OC)c1Cl", "growth": "79.2%"}, {"smiles": "N#Cc1nc2c(S(=O)(=O)c3ccc(Cl)cc3)c(N)n(Nc3cccc(Cl)c3)c2nc1C#N", "growth": "40.1%"}, {"smiles": "Cc1nn(-c2ccccc2)c2nc(Cl)c(C=O)c(-c3ccccc3)c12", "growth": "95.8%"}, {"smiles": "CC(C)C[C@H](NC(=O)Cn1cccc(CNC(=O)c2ccccc2)c1=O)B(O)O", "growth": "-51.3% (active)"}, {"smiles": "CCN(CC)CCSCCN(CC)CC", "growth": "100%"}, {"smiles": "CCN(CC)CC(C)(C)C(=O)/C=C/c1ccccc1", "growth": "26.2%"}, {"smiles": "NS(=O)(=O)Oc1ccc(-c2ccc3sccc3c2)cc1", "growth": "99.7%"}, {"smiles": "O=C(Nc1sc2c(c1C(=O)O)CCCC2)c1cccc(C(F)(F)F)c1", "growth": "92.9%"}, {"smiles": "O=C(/C=C/c1ccc(C(F)(F)F)cc1)c1ccc(Nc2nc(NCCO)nc(Nc3ccc(Cl)cc3)n2)cc1", "growth": "77%"}, {"smiles": "OC(c1cc(C23CC4CC(CC(C4)C2)C3)nc2c(Cl)cc(Cl)cc12)C1CCCCN1", "note": "(centres undefined)", "growth": "-47.7% (active)"}, {"smiles": "COc1ccc(C2CC(=O)c3c(O)c(OC)c(OC)c(OC)c3O2)cc1O", "note": "(centres undefined)", "growth": "-4.32% (active)"}]}]}
